Data taken from PubChem BioAssay (NCATS).
Inconclusive results are not listed. Active and inactive are the calls of the source. Calls follow the shape of the dose curve; as a rule, active = well fitted cell-killing curve with a large enough effect; inconclusive = small, poorly fitted or top-dose-only effect; inactive = flat fitted curve, though single readings scatter.

Assay: Cell Viability - LYMP1-003 - Assay at 40 hr (AID 964); also: nearly all actives have a fitted effect of over 60% in size
Settings: LYMP1-003 lymphoblastoid viability; series mostly up to 92.2 µM; activity change, negative = cytotoxic: at the top concentration
Text: NIH Chemical Genomics Center [NCGC]
NIH Molecular Libraries Screening Centers Network [MLSCN]
National Institutes of Environmental Health Sciences [NIEHS]
National Toxicology Program [NTP]
We have developed a 1536-well cell-based assay for quantitative high throughput screening (qHTS) against a number of cell lines to determine in vitro cytotoxicity of small molecules. This particular assay uses a human lymphoblastoid cell line (LYMP1-003) purchased from Coriell Institute for Medical Research.
NCGC Assay Protocol Summary:
The CellTiter-Glo luminescent cell viability assay (Promega) is a homogeneous method to measure the number of viable cells in culture. The end point readout of this assay is based on quantitation of intracellular ATP, an indicator of metabolic activity, using the luciferase reaction. Luciferase catalyzes the oxidation of beetle Luciferin to oxyluciferin and light in the presence of ATP. The luminescent signal is proportional to amount of ATP present.
Using the CellTiter-Glo luminescent cell viability assay, the amount of cellular ATP was measured in the lymphoblastoid cell line with complete culture medium following compound treatment for 40 hours. The assay was performed in opaque white Kalypsys 1536-well plates. In the screen, tetraoctylammonium bromide was used as positive control. Library compounds were measured for their ability to cause acute toxicity in the cell line, as reflected by a decrease in intracellular ATP levels, in a concentration-dependent manner. […] AC50 values were determined from concentration-response data modeled with the standard Hill equation.
qHTS protocol for CellTiter Glo lymphoblastoid cellular assay
[Step] [Parameter] [Value] [Description]
1. Reagent; 5 uL; 2500 lymphoblastoid cells/well
2. Time; 5 hr; 37 C incubation
4. Controls; 23 nL; Tetraoctylammonium bromide 6.4pM to 92 uM
5. Time; 40 hr; 37 C incubation
6. Reagent; 5 uL; CellTiter Glo reagent
7. Time; 30 min; Room Temperature
8. Detection; Luminescence; Viewlux plate reader
Keywords: cell viability, cytotoxicity, lymphoblastoid cell line, luminescence, NTPHTS, NTPHTS_NCGC, NIEHS, DSSTox, MLSMR, MLSCN, NIH Roadmap, qHTS, NCGC
% is scaled to controls: 0 for no effect and ±100 for the full control effect.

Row | Compound | activity change, negative = cytotoxic
1 | NC=O | 1.66% (inactive)
2 | NC(N)=S | -13.2% (inactive)
3 | CCC(O)C(C)(C)C (stereo not given) | 4% (inactive)
4 | CCNc1cc(O)ccc1C | -9.36% (inactive)
5 | Cc1ccc2nc(-c3ccc(N)cc3)sc2c1S(=O)(=O)O | -12.8% (inactive)
6 | CC(C)C=O | -4.32% (inactive)
7 | CC(=O)c1ccccn1 | -16.2% (inactive)
8 | Nc1cc(Cl)c([N+](=O)[O-])cc1O | -21.8% (inactive)
9 | C[C@@H]1O[C@@H](O[C@@H]2[C@@H](O)[C@H](OCCc3ccc(O)c(O)c3)O[C@H](CO[C@@H]3O[C@H](CO)[C@@H](O)[C@H](O)[C@H]3O)[C@H]2OC(=O)/C=C/c2ccc(O)c(O)c2)[C@H](O)[C@H](O)[C@H]1O | -9.28% (inactive)
10 | CC(N)CN (stereo not given) | -4.94% (inactive)
11 | C=CCOC(=O)CCCCCCCC | -8.03% (inactive)
12 | CC(C)(O)CCC(C)(C)O | -1.86% (inactive)
13 | Cc1ccc2c(c1[N+](=O)[O-])C(=O)c1ccccc1C2=O | -8.9% (inactive)
14 | Nc1ccccc1[N+](=O)[O-] | -3.97% (inactive)
15 | N#CCc1ccccc1[N+](=O)[O-] | -10.1% (inactive)
16 | Cc1ccc(C)c(O)c1 | -4.28% (inactive)
17 | CNC(=O)c1ccccc1 | 0.136% (inactive)
18 | COc1ccc(N)c(OC)c1 | 0.891% (inactive)
19 | CCCCCCCCC/C=C/CC1CC(=O)OC1=O (stereo not given) | -1.5% (inactive)
20 | CC(O)COC(C)(C)C (stereo not given) | -4.69% (inactive)

Row | Compound | activity change, negative = cytotoxic
21 | C=CCCCC | -1.64% (inactive)
22 | CCOc1ccccc1N | -7.08% (inactive)
23 | Cc1cc(C2(c3cc(C)c(O)cc3C)OS(=O)(=O)c3ccccc32)c(C)cc1O | -15.7% (inactive)
24 | c1ccc(Oc2ccccc2)cc1 | -6.14% (inactive)
25 | CCCCCCO | -3.54% (inactive)
26 | c1ccc2c(c1)Oc1ccccc1S2 | -1.85% (inactive)
27 | OCCO | 4% (inactive)
28 | C[C@@H]1CC2(OC3C[C@@]4(C)C5=CC[C@H]6C(C)(C)C(O[C@@H]7OC[C@@H](O)[C@H](O)[C@H]7O)CC[C@@]67C[C@@]57CC[C@]4(C)C31)OC(O)C1(C)OC21 (stereo not given in full) | -19.5% (inactive)
29 | CC(=O)OCc1ccco1 | -6.15% (inactive)
30 | NC(=O)/N=N/C(N)=O | 3.93% (inactive)
31 | CC(C)(O)C(=O)O | -17.2% (inactive)
32 | Cc1cccc2sc(N)nc12 | -2.34% (inactive)
33 | C1COC1 | -5.4% (inactive)
34 | BrC/C=C/CBr | -4.95% (inactive)
35 | Cc1ccc2ncccc2c1 | -1.75% (inactive)
36 | O=C1OC(=O)c2c(Br)c(Br)c(Br)c(Br)c21 | -1.66% (inactive)
37 | CC(=C/C=C/C(C)=C/C=C/C=C(C)/C=C/C=C(C)/C=C/C(=O)O)/C=C/C(=O)O | -14.3% (inactive)
38 | CCCCC(CC)COC(=O)CCCCC(=O)OCC(CC)CCCC (stereo not given) | -7.04% (inactive)
39 | CCc1ccccc1 | -2.41% (inactive)
40 | O=C(O)c1cc(Cl)cc(Cl)c1 | -5.23% (inactive)
